In PubChem BioAssay (NCATS):
Inconclusive results are not listed. The source made the active and inactive calls. Calls follow the shape of the dose curve; as a rule, active = well fitted inhibition curve with a large enough effect; inconclusive = small, poorly fitted or top-dose-only effect; inactive = flat fitted curve, though single readings scatter.

test system: NIH3T3; assay: qHTS assay to identify novel small-molecules to repurpose for Merkel cell carcinoma treatment (AID 1296009); settings: MCC and control cell lines, CellTiter-Glo viability, 72 h; at 44.8 µM (top of the series) unless noted; also: nearly all actives have a fitted effect of over 60% in size
Source text: MCC is a rare and aggressive neuroendocrine skin cancer with limited treatment options. Approximately 80% of MCCs have the Merkel cell polyomavirus (MCPyV) DNA integrated into the host genome (virus-positive: VP-MCC) and viral oncogenes drive oncogenesis. The remaining MCCs are virus-negative (VN-MCC) and are caused by UV mutagenesis. To identify novel treatments for VP-MCC and/or VN-MCC we screened three VP-MCC cell lines (WAGA, MKL-1, MKL-2), three VN-MCC cell lines (MCC-13, MCC-26, UISO), and four immortalized, non-transformed control cell lines (HaCaT, HEK293T, CRL7250, NIH-3T3) against ~2,400 compounds in the NCGC Pharmaceutical Collection (NPC) and ~1,900 compounds in the Mechanism Interrogation PlatE (MiPE). Using cell viability as a readout (CellTiter-Glo assay) we found both overlapping and distinct drugs that can be repurposed for the treatment of VP-MCC and VN-MCC.
A high-throughput screen was conducted in 1536-well white flat bottom plates (Corning) on a Kalypsys robotic system. Cell lines WAGA, MKL-1, MKL-2, MCC-13, MCC-26, UISO, HaCaT, HEK293T, CRL7250, and NIH-3T3 were screened against 2 small molecule annotated drug libraries NPC and MIPE in dose response (8 and 11 pt. respectively) measuring cell viability after 72 hours of incubation. […] A 1,536 pintool (Kalypsys) was used to transfer 23 nL of compound in DMSO to the 1,536-well assay plates. After 72 hr incubation at 37 degree celsius, 2.5 uL of CellTiter-Glo (Promega) was dispensed into each well using a BiorapTR. Plates were incubated at room temperature for 10 min, transferred to a ViewLux (PerkinElmer) and the luminescence was recorded using an exposure time of 2 seconds. Relative luminescence units (RLUs) were normalized to in-plate controls (no cells as a positive (cytotoxicity) control, DMSO as negative control) and the normalized data was processed using NCATS in-house software.

Row | SMILES | outcome
1 | CC(C)C1CCC(C(=O)N[C@@H](Cc2ccccc2)C(=O)O)CC1 (stereo not given in full) | inactive
2 | c1cc(-c2cc(C3CCNCC3)[nH]n2)ccn1 | inactive [at 17.4 µM]
3 | CC(C)(C)NS(=O)(=O)c1ccc(-c2ccc3[nH]nc(N)c3c2)cc1 | inactive
4 | C/C=C(/C)C(=O)OC1CC(C)(C)CC2C3=CCC4C5(C)CCC(OC6OC(C)C(OC7OC(C(=O)O)C(O)C(OC8OC(CO)C(O)C(O)C8OC8OC(CO)C(O)C(O)C8O)C7O)C(O)C6O)C(C)(C)C5CCC4(C)C3(C)C(OC(=O)/C=C/C=C/C=C/CCC)C(OC(C)=O)C12CO (stereo not given) | inactive [at 9.27 µM]
5 | C=C1CC[C@@]2(OC1)O[C@H]1CC3[C@@H]4CC=C5C[C@@H](O)C[C@@H](O[C@@H]6OC[C@H](O)[C@H](O)[C@H]6O[C@@H]6O[C@@H](C)[C@H](O)[C@@H](O)[C@H]6O)[C@]5(C)C4CC[C@]3(C)[C@H]1[C@@H]2C (stereo not given in full) | inactive [at 17.4 µM]
6 | O=C(CCCCC1CCCCC1)N1CCC(c2cnc[nH]2)CC1 | inactive
7 | COc1c(-c2ccc(O)cc2)cc(OC)c2c1oc1cc(O)c(OC3OC(CO)C(O)C3O)cc12 (stereo not given) | inactive [at 17.4 µM]
8 | O=C(COCC(=O)N1CCN(C(c2ccccc2)c2ccccc2)CC1)Nc1ccc(Cl)cc1C(=O)O | inactive
9 | COc1cc(CC2COC(c3ccc(OC4OC(CO)C(O)C(O)C4O)c(OC)c3)C2CO)ccc1O (stereo not given) | inactive [at 17.4 µM]
10 | CCC(CC)CC1(C(=O)Nc2ccccc2SC(=O)C(C)C)CCCCC1 | inactive
11 | CC1(CO)CCCC2(C)C1C(OC(=O)c1ccccc1)CC1C(=O)OCC12O (stereo not given) | inactive
12 | C=C(C(=O)OC)[C@]12O[C@@](C)(CC[C@@]3(O)/C(=C\C)C(=O)O[C@]3(C)C[C@@H]1OC(=O)C(CO)CN1CCCC1C(=O)O)CC2=O (stereo not given in full) | inactive [at 17.4 µM]
13 | CC(C)c1ccc2c(c1)[C@H](O)CC1[C@@](C)(C(=O)O)CCC[C@]21C (stereo not given in full) | inactive
14 | C=C1CC/C=C(/CO)C(=O)C[C@@H]2[C@@H]1C[C@@]2(C)COC(C)=O | inactive
15 | C[C@@H]1CC2OC(=O)C3=C2C(CCC3O)[C@@]12C[C@@H](c1ccoc1)OC2=O (stereo not given in full) | inactive
16 | COC(=O)C1=CO[C@@H](O[C@@H]2O[C@H](CO[C@@H]3O[C@H](CO)[C@@H](O)[C@H](O)[C@H]3O)[C@@H](O)[C@H](O)[C@H]2O)[C@@H]2C(CO)=CC[C@H]12 | inactive [at 17.4 µM]
17 | COc1cn(-c2ccc(-n3cccn3)cc2F)nc(-c2ccnn2-c2ccccc2)c1=O | inactive
18 | CCC/C=C1\OC(=O)C2=C1CCC(O)C2O (stereo not given) | inactive
19 | C=CC(C)(O)CCC1C(C)(O)CCC2C(C)(C)CCCC21C (stereo not given) | inactive
20 | CC[C@H]1OC(=O)[C@H](C)C(=O)[C@H](C)[C@@H](OC2O[C@H](C)C[C@H](N(C)C)[C@H]2O)[C@@H](C)C[C@@H](C)C(=O)/C=C/[C@]1(C)O (stereo not given in full) | inactive [at 17.4 µM]

Row | SMILES | outcome
21 | CC1(C)CC[C@]2(C(=O)O)CC[C@]3(C)C(=CCC4[C@@]5(C)C[C@@H](O)[C@H](O)[C@](C)(CO)C5CC[C@]43C)[C@@H]2[C@@H]1O (stereo not given in full) | inactive [at 17.4 µM]
22 | COc1ccc(S(=O)(=O)Nc2nc(-c3cccc([N+](=O)[O-])c3)cs2)cc1OC | inactive
23 | NC1(c2ccc(NC(=O)c3ccnc(-c4cc(C(=O)O)ccn4)c3)cc2)CC1 | inactive
24 | COC(=O)C1=CO[C@@H](O[C@@H]2O[C@H](CO)[C@@H](O)[C@H](O)[C@H]2O)[C@@H]2C(C)CC(=O)[C@]12O (stereo not given in full) | inactive [at 17.4 µM]
25 | CC1C(=O)OCC2=CC[N+]3([O-])CCC(OC(=O)C(C)(O)C1(C)O)C23 (stereo not given) | inactive
26 | C=C1C(=O)O[C@@H]2CC(C)=C([C@@H](C)CCCOC(C)=O)[C@@H](O)[C@H]12 | inactive
27 | O=C(O)c1cc(C(F)(F)F)ccc1N1CC[C@H](OCc2ccccn2)C1 | inactive
28 | Fc1ccc(-c2c3cccc(C(F)(F)F)c3nn2Cc2ccc(F)cc2Cl)cc1 | inactive
29 | C/C(=C\CC/C(C)=C/CC[C@]1(C)CCc2cc(O)cc(C)c2O1)CC/C=C(\C)C(=O)O | inactive [at 17.4 µM]
30 | OC[C@@]1(O)CO[C@H](OC[C@H]2O[C@@H](OC(CCCCc3ccc(O)cc3)CCc3ccc(O)cc3)[C@H](O[C@H]3OC[C@](O)(CO)[C@H]3O)[C@@H](O)[C@@H]2O)[C@@H]1O (stereo not given in full) | inactive [at 17.4 µM]
31 | CC(C)=CCC(O)[C@](C)(O)C1[C@H](O)C[C@@]2(C)C3CC=C4C(C[C@H](O)[C@@H](O[C@@H]5O[C@H](CO)[C@@H](O)[C@H](O)[C@H]5O)C4(C)C)[C@]3(C)C(=O)C[C@]12C (stereo not given in full) | inactive [at 17.4 µM]
32 | C/C=C/C(=O)OC1/C=C/C(O)C(OC(C)=O)CCC(=O)OC1C (stereo not given) | inactive
33 | CC1(C)CC[C@]2(C(=O)O[C@@H]3O[C@H](CO[C@@H]4O[C@H](CO)[C@@H](O)[C@H](O)[C@H]4O)[C@@H](O)[C@H](O[C@@H]4O[C@H](CO)[C@@H](O)[C@H](O)[C@H]4O)[C@H]3O)[C@H](O)C[C@]3(C)C(=CCC4[C@@]5(C)CC[C@H](O[C@@H]6OC[C@@H](O)[C@H](O)[C@H]6O)[C@@](C)(C(=O)O)C5CC[C@]43C)[C@@H]2C1 (stereo not given in full) | inactive [at 9.27 µM]
34 | Cc1ccccc1-n1nc(-c2c(-c3ccc(F)cc3)nn3c2NC[C@@H](CO)C3)ccc1=O | inactive
35 | C=C(C)C1CCC2(C(=O)OC3OC(COC4OC(CO)C(O)C(O)C4O)C(OC4OC(C)C(O)C(O)C4O)C(O)C3O)CCC3(C(=O)O)C(CCC4C5(C)CCC(=O)C(C)(C)C5CCC43C)C12 (stereo not given) | inactive [at 9.27 µM]
36 | COc1ccc(C(=O)NCc2cc(C(C)C)no2)cc1OC1CCN(C)CC1 | inactive
37 | C=CC(C)(CCC=C(C)C)O[C@@H]1O[C@H](CO)[C@@H](O)[C@H](O)[C@H]1O (stereo not given in full) | inactive
38 | COC(=O)C1=COC(OC2OC(CO)C(O)C(O)C2O)C2C(C)CC(=O)C12O (stereo not given) | inactive [at 17.4 µM]
39 | COc1cc(/C=C/C(=O)OC[C@H]2O[C@@H](OC3CC(C)=C(C(=O)O)C(C)(C)C3)[C@H](O)[C@@H](O)[C@@H]2O)cc(OC)c1O (stereo not given in full) | inactive [at 17.4 µM]
40 | CC(C/C=C/C(C)(C)O)C1CCC(C)(O)C(O)C1 (stereo not given) | inactive
